# Results published in the supplement of paper PMC10849652.
# Of roughly 8,800 targets only a part is listed; those with a hit were picked by preference. About 0.5% of all pairs of compound and target were hits. Values without a mark were called inactive.
# Tests used:
# Assay in all cases: log2 fold change, soluble protein after heating vs DMSO (PISA); higher = thermal stabilisation; K562 lysate, 10 uM; active = over 0.2 and 3.5 SD of the protein, either way, in both replicates (recomputed)
# alvocidib = compound: CN1CC[C@H](c2c(O)cc(O)c3c(=O)cc(-c4ccccc4Cl)oc23)[C@H](O)C1 [alvocidib]
# In short: (§1)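 The values are log-two fold changes in thermal stability compared with solvent controls and come from duplicates. They were obtained by TMTpro 16plex LC-MS/MS, with channel sums equalised, on the supernatant after 21,000xg for 90 min. That supernatant came from crude K562 extract at 1 mg/mL protein treated with 10 μM compound for 30 min, heated for 3 min across 48°C-58°C, pooled and brought to 0.5% NP-40 at 4°C.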
# Tubastatin A = compound: CN1CCc2c(c3ccccc3n2Cc2ccc(C(=O)NO)cc2)C1 [Tubastatin A]
# In short: as §1
# [1] = compound: CNC(=O)C1=CC=CC=C1NC2=NC(=NC=C2Cl)NC3=C(C=C(C=C3)N4CCOCC4)OC
# In short: as §1
# defactinib = compound: CNC(=O)c1ccc(Nc2ncc(C(F)(F)F)c(NCc3nccnc3N(C)S(C)(=O)=O)n2)cc1 [defactinib]
# In short: as §1
# [2] = compound: CNc1nc(-c2ccc3c(N)n[nH]c3c2)cc(N2C[C@@H](C(=O)NC3CCCCC3)CC[C@H]2C)n1
# In short: as §1
# encorafenib = compound: COC(=O)N[C@@H](C)CNc1nccc(-c2cn(C(C)C)nc2-c2cc(Cl)cc(NS(C)(=O)=O)c2F)n1 [encorafenib]
# In short: as §1
# [3] = compound: COC(=O)[C@H](CCSC)NC(=O)C1=C(C=C(C=C1)NC[C@H](CS)N)C2=CC=CC=C2
# In short: as §1
# alisertib = compound: COc1cc(Nc2ncc3c(n2)-c2ccc(Cl)cc2C(c2c(F)cccc2OC)=NC3)ccc1C(=O)O [alisertib]
# In short: as §1
# [4] = compound: COc1cc2nc(-c3cc(F)ccc3O)nc(N[C@@H]3CNC[C@H]3C(C)(C)O)c2cc1OC
# In short: as §1
# gefitinib = compound: COc1cc2ncnc(Nc3ccc(F)c(Cl)c3)c2cc1OCCCN1CCOCC1 [gefitinib]
# In short: as §1
# Sequence of UniProt O75208 (O75208 whole entry, looked up): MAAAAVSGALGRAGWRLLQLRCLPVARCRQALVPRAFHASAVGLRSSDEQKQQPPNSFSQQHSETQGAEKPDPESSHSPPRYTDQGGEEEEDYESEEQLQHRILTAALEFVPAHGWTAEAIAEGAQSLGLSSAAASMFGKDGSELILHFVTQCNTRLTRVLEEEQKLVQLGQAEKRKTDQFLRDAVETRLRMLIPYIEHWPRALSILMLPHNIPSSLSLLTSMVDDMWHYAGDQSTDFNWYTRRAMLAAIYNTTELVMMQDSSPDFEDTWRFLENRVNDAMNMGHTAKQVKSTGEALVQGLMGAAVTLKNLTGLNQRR
# Sequence of UniProt Q8IWV2 (Q8IWV2 whole entry, looked up): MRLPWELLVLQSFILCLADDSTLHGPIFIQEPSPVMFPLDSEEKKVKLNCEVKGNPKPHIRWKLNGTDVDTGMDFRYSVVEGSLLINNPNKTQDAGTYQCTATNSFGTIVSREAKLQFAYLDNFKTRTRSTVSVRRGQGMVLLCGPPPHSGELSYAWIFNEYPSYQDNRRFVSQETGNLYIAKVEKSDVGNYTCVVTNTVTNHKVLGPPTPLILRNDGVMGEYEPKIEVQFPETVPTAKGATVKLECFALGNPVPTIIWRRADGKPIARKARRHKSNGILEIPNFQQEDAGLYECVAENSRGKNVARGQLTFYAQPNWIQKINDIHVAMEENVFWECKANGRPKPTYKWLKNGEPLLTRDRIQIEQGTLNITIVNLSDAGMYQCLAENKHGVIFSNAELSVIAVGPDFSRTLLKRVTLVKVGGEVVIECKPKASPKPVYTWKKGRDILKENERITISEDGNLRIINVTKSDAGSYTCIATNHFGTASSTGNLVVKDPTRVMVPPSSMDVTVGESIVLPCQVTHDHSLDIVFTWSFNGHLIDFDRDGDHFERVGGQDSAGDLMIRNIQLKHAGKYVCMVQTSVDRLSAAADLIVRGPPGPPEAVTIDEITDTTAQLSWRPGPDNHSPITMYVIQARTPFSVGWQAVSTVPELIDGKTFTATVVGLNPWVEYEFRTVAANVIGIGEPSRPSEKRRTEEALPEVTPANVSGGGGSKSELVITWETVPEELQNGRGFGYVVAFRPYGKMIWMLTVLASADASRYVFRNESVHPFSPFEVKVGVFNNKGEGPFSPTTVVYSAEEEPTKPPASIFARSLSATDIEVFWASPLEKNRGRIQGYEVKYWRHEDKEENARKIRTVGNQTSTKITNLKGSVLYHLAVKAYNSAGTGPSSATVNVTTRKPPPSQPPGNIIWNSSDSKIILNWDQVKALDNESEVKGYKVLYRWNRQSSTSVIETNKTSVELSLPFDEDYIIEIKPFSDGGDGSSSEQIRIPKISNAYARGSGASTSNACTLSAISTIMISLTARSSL
# Sequence of UniProt Q9H2P9 (Q9H2P9 whole entry, looked up): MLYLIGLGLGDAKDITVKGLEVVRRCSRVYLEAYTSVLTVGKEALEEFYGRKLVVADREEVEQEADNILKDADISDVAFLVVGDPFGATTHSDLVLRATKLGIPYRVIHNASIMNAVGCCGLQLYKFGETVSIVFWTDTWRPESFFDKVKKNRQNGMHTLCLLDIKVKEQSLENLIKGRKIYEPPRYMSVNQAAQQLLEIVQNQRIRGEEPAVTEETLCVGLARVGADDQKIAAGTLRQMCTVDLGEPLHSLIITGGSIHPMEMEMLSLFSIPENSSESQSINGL
# Sequence of UniProt Q8NI60 (Q8NI60 whole entry, looked up): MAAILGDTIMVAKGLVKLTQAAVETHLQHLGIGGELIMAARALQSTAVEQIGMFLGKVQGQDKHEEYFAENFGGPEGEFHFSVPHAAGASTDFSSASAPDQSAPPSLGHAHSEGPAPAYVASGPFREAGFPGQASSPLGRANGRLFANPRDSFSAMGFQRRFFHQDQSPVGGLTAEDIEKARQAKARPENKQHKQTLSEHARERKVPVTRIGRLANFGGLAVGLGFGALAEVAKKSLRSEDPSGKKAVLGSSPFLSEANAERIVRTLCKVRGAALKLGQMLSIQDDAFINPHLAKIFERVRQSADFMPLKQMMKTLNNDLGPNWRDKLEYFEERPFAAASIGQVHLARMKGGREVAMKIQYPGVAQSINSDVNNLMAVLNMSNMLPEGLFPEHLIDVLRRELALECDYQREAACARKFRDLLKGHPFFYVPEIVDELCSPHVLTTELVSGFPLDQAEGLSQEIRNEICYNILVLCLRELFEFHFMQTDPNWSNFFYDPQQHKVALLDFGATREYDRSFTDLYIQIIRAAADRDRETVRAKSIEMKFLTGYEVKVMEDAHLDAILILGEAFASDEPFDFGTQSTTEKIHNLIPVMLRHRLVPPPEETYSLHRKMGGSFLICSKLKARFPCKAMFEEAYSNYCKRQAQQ
# Sequence of UniProt P41240 (P41240 whole entry, looked up): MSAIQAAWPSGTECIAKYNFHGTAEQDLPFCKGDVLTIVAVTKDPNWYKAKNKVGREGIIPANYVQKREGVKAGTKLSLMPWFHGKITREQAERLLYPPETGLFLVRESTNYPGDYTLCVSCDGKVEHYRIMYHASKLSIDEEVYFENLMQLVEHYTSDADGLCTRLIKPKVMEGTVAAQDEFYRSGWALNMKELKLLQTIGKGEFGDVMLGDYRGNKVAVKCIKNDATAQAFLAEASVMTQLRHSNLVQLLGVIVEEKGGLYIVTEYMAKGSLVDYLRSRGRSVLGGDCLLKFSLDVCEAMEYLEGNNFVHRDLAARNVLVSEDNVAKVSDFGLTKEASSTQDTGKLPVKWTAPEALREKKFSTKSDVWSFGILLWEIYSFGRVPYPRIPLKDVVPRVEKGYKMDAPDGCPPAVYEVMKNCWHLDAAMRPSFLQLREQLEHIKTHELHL
# Sequence of UniProt P33240 (P33240 whole entry, looked up): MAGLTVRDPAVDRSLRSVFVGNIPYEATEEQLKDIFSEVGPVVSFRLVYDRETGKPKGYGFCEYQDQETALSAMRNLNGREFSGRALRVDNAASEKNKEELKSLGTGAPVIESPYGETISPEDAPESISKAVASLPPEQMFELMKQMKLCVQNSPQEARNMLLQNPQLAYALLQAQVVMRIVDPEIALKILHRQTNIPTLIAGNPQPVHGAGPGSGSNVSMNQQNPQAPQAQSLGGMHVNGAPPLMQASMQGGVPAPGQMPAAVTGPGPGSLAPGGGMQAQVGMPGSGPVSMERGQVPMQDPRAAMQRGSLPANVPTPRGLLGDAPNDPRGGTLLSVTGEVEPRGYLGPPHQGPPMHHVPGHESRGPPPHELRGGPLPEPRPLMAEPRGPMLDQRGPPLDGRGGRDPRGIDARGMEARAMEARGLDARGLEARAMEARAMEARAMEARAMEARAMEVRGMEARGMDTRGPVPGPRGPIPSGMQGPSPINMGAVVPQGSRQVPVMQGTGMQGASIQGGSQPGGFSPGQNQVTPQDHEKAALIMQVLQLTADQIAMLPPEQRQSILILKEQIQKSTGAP
# Sequence of UniProt P50416 (P50416 whole entry, looked up): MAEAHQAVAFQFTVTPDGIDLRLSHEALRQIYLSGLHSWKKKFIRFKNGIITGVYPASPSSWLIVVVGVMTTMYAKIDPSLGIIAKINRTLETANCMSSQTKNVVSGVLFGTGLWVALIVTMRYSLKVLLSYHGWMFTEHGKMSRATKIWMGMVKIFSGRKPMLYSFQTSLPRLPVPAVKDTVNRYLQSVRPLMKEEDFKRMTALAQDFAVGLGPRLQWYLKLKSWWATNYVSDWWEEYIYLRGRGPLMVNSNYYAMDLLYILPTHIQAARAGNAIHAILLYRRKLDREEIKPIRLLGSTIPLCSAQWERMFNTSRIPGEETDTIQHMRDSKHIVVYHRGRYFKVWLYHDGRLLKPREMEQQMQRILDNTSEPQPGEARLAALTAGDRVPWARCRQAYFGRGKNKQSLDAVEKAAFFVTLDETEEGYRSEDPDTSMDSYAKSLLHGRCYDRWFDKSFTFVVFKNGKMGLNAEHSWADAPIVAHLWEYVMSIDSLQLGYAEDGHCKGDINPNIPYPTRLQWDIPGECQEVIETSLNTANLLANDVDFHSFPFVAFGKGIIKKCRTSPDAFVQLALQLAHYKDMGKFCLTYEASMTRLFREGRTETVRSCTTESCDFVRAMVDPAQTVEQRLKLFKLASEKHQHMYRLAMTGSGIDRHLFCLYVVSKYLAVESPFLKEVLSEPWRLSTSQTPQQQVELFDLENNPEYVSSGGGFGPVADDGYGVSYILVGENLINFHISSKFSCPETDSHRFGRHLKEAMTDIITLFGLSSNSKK
# Sequence of UniProt Q9H5X1 (Q9H5X1 whole entry, looked up): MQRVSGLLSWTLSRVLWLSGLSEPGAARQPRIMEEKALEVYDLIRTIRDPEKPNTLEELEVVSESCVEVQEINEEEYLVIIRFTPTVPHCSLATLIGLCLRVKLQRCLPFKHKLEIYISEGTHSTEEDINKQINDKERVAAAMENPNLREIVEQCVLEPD
# Sequence of UniProt Q9UHD1 (Q9UHD1 whole entry, looked up): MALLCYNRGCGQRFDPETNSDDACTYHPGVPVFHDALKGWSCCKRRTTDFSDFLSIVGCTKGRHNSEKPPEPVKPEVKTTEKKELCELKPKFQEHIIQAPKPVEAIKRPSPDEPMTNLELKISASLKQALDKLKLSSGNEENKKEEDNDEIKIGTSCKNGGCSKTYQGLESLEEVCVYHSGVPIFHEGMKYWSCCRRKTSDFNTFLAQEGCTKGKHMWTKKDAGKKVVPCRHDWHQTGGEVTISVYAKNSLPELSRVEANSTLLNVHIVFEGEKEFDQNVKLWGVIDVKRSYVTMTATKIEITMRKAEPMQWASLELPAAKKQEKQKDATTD
# Sequence of UniProt P61024 (P61024 whole entry, looked up): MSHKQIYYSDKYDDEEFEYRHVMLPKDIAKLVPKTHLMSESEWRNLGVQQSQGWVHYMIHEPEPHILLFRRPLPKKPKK
# Sequence of UniProt Q9BY43 (Q9BY43 whole entry, looked up): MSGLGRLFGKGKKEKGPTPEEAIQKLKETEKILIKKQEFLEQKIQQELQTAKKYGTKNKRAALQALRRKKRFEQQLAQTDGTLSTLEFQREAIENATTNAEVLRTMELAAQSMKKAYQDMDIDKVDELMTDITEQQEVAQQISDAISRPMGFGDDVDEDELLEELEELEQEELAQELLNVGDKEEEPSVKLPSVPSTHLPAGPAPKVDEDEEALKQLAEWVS
Target,log2 fold change (alvocidib),log2 fold change (Tubastatin A),log2 fold change [1],log2 fold change (defactinib),log2 fold change [2],log2 fold change (encorafenib),log2 fold change [3],log2 fold change (alisertib),log2 fold change [4],log2 fold change (gefitinib)
CNDP2 (UniProt Q96KP4),-0.11,0.039,0.003,0.005,0.1,-0.02,0.002,-0.031,0.047,0.013
CLPTM1L (UniProt Q96KA5),0.001,-0.064,-0.131,0.015,-0.204,0.021,-0.029,0.054,-0.097,0.011
CMBL (UniProt Q96DG6),0.006,0.001,-0.012,-0.051,0.013,-0.051,-0.009,0.001,0.038,0.03
CLP1 (UniProt Q92989),-0.103,-0.179,0.004,0.071,-0.037,0.02,0.023,-0.002,0.031,0.033
CSTF2 (UniProt P33240),-0.023,0.011,0.014,-0.016,0.024,-0.009,-0.099,0.03,0.011,0.008
CLIP1 isoform 1 (UniProt P30622),-0.005,0.038,0.014,-0.006,-0.008,0.003,-0.03,-0.016,0.014,0.001
COQ9 (UniProt O75208),0.002,-0.041,-0.035,0.023,0.136,-0.021,0.024,0.026,0.025,-0.012
CHORDC1 (UniProt Q9UHD1),0.033,0.004,0.007,0,-0.002,-0.029,-0.018,-0.012,-0.008,-0.026
DDX4 (UniProt Q9NQI0),-0.234,-0.173,-0.05,-0.058,-0.116,-0.047,-0.02,0.032,-0.007,0.021
CSK (UniProt P41240),0.076,-0.088,0.262,0.068,-0.027,-0.026,-0.063,0.072,-0.008,-0.01
CPT1A (UniProt P50416),0.407 (active),0.261,0.004,-0.053,0.113,0.036,0.078,-0.014,-0.051,0.031
CSNK1G3 (UniProt Q9Y6M4),0.032,0.064,0.014,0.069,0.03,0.018,-0.033,-0.005,0.459 (active),-0.005
DMXL1 (UniProt Q9Y485),0.01,-0.014,0.019,0.024,0.012,0.055,-0.015,-0.031,0.009,0.038
CNOT6L (UniProt Q96LI5),-0.091,0.022,0.022,0.046,0.013,0.036,0.066,-0.005,0.037,-0.033
COPZ1 isoform 4 (UniProt P61923),0.084,0.055,0.081,0.166,-0.093,-0.011,-0.049,0.045,-0.077,-0.142
CKS1B (UniProt P61024),0.117,-0.001,0.032,0.075,-0.055,0.04,-0.014,-0.031,-0.024,0.071
DNAJC3 (UniProt Q13217),0.004,0.073,0.005,0.021,-0.029,0.044,0.011,0,0.005,0.026
CXorf38 (UniProt Q8TB03),0,0.039,0.04,-0.012,-0.016,0.02,-0.012,-0.021,-0.058,-0.056
CIAO2A (UniProt Q9H5X1),0.034,0.04,0,-0.002,0.109,0.026,-0.052,0.089,0.009,0.088
DHRS1 (UniProt Q96LJ7),-0.057,0.02,0.188,-0.238,-0.012,0.164,-0.102,0.059,0.028,-0.075
CHMP4A isoform 2 (UniProt Q9BY43),-0.096,0.048,-0.01,0.007,0.039,0.026,-0.001,0.028,0.043,0.041
CKAP5 (UniProt Q14008),0.008,-0.076,0.019,0.008,0.003,0.013,0.074,0.012,0.007,-0.005
CNTN4 (UniProt Q8IWV2),-0.148,0.185,0.021,-0.104,,-0.193,0.124,-0.074,0.03,-0.022
COQ8A (UniProt Q8NI60),0.051,-0.06,0.384,0,0.079,0.145,-0.009,-0.023,0.009,0.447
DPH5 isoform 5 (UniProt Q9H2P9),-0.012,0.02,0.119,-0.002,0.02,-0.044,-0.024,-0.045,-0.018,0.04
DLD (UniProt P09622),-0.024,0.041,0.03,-0.02,0.046,-0.014,-0.13,0,0.008,-0.055
CKAP2 (UniProt Q8WWK9),-0.059,-0.009,0.071,-0.075,0.028,0.097,-0.092,-0.044,0.049,0.06
DBF4 (UniProt Q9UBU7),-0.118,-0.072,-0.025,-0.023,-0.058,0.04,-0.072,-0.028,,-0.029
DNAH10 (UniProt Q8IVF4),-0.248,0.056,-0.086,-0.074,0.246,-0.04,-0.001,0.027,0.046,0.043
DDAH1 (UniProt O94760),0.015,0.007,0.037,0.014,-0.002,0,0.009,,0.003,
